# Data: PubChem BioAssay (NCI)
# About 83,000 compounds went through this panel and 20% of them were active in at least one assay; those are over-represented in the sample as a whole.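 The test compound was applied at a single concentration to cells in 96-well plates for 48 hours, and percent growth was recorded.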 Values without a mark were called inactive. Active and inactive are the calls of the source. The calls were made as follows: active = growth percent below 10; inactive = the rest.
# System: OVCAR-5 ovarian
# Assay: NCI-60 one-dose screen, 48 h (100 = growth as untreated, 0 = no growth, -100 = all killed)
# Conditions: 10 µM unless noted
row,SMILES,growth [%]
1,CCCCN1CCN(c2ccc3nc(-c4ccc5nc(-c6ccc(OCC)c(OCC)c6)[nH]c5c4)[nH]c3c2)CC1,37.7
2,COc1ccc(C2CC(c3ccccc3)=NN2c2nc(C)c(C(C)=O)s2)cc1 (stereo not drawn),105
3,O=C(/C=C/C12c3ccccc3C(c3ccccc31)C1C(=O)NC(=O)C12)c1ccccc1 (stereo not drawn),26.4

# System: OVCAR-4 ovarian
# Assay: as above
# Conditions: 10 µM unless noted
row,SMILES,growth
1,COc1cc2c(c(OC)c1OC)C(=O)/C(=C/c1cc(C)c(O)c(C)c1)S2,51.8%
2,COc1cc(CNC(=O)/C=C/C=C/c2ccc3c(c2)OCO3)ccc1OCc1cn(-c2ccc(Cl)c(Cl)c2)nn1,-62.7% (active)
3,COc1ccccc1C(=O)NC(=S)Nc1ccc(-c2nc3ccccc3[nH]2)cc1,-60.7% (active)
4,O=C(/C=C/C12c3ccccc3C(c3ccccc31)C1C(=O)N(c3ccccc3)C(=O)C12)c1ccc(Cl)cc1 (stereo not drawn),17.6%
5,COc1cc(NC(=O)c2cccc(-c3cc(=O)c4c(O)c(OC)c(OC)cc4o3)c2)cc(OC)c1OC,58.6%
6,Nc1c(C(=O)c2ccc(Cl)s2)sc2nc3c(cc12)CCCC3,112%
7,N#Cc1c(-c2ccccc2)nc(SCC2CO2)nc1N1CCOCC1 (stereo not drawn),71.1%
8,CCCCN(CCCC)CCCn1c(=O)c2sc3ncccc3c2n2nnc(-c3ccccc3)c12,103%
9,CC1(C)CC(=O)c2c(ccc(C(=O)C[C@H](N)CO)c2N)O1,69.8%
10,COc1ccc(NC(=O)c2cccc(-c3cc(=O)c4c(O)c(OC)c(OC)cc4o3)c2)cc1,97.5%
11,CCn1c(Sc2nnc(NC(C)=O)s2)nc2c1c(=O)n(C)c(=O)n2C,101%
12,COc1cc(NC(=O)c2cccc(-c3cc(=O)c4c(OC)c(OC)c(OC)cc4o3)c2)cc(OC)c1OC,74.8%
13,CN(C)CN1CCN(c2ccc3nc(-c4ccc5nc(-c6ccc(C(F)(F)F)cc6)[nH]c5c4)[nH]c3c2)CC1,-4.77% (active)
14,COc1ccc(C2CC(c3ccc4ccccc4c3)=NN2c2nc(O)c(C3=c4cc(Cl)ccc4=NC3=O)s2)cc1 (stereo not drawn),-61.5% (active)
15,NS(=O)(=O)c1cnccc1-n1ccc(=O)c(S(N)(=O)=O)c1,95.2%
16,O=C(/C=C/C12c3ccccc3C(c3ccccc31)C1C(=O)N(c3ccc(Cl)cc3)C(=O)C12)c1ccccn1 (stereo not drawn),-6.96% (active)
17,O=C1CC(c2ccc3c(c2)OCO3)Nc2cc3c(cc21)OCO3 (stereo not drawn),49.9%
18,C=CCOc1cccc(/C=C2\SC(=Nc3ccc(O)cc3)NC2=O)c1,32%
19,Cc1cc(-c2ccc(N(C)C)cc2)c2sc(=O)[nH]c2n1,83.2%
20,O=C1NC(=S)S/C1=C\N1N=C(c2ccc(Cl)cc2)CC1c1ccc(F)cc1 (stereo not drawn),91.4%

row,SMILES,growth
1,COc1ccccc1NC(=O)Nc1ccc(-c2nc3ccccc3o2)cc1,95.3%
2,O=C(c1ccccc1)c1ccc(N2C(=O)C3C4c5ccccc5C(/C=C/C(=O)c5ccccn5)(c5ccccc54)C3C2=O)cc1 (stereo not drawn),32.4%
3,Cc1ccc2c(n1)C(=O)C(Oc1ccc(F)cc1)=CC2=O,96.6%
4,COc1cc2ccccc2cc1C(=O)NC(=S)Nc1ccc(-c2nc3ccccc3[nH]2)cc1,-35.9% (active)
5,COc1cc2c(O)n(CCCn3ccnc3)c3c4cnc5cccc(c(=O)c3c2cc1OC)c54,50.9%
6,Cc1nn(-c2ccccc2)c2c1C(c1ccc([N+](=O)[O-])cc1)C(C#N)=C(N)O2 (stereo not drawn),100%
7,Cc1ccc(S(=O)(=O)N(CC[C@@H]2C[C@H]2c2cc3ccccc3o2)C(=O)NC2CCCCC2)cc1,93%
8,N#Cc1c(NC(=O)c2ccc(Br)cc2)sc2c1CCCC2,69.6%
9,COc1cc(C(=O)Nc2cc(O)c(CC=C(C)C)c(O)c2)cc2c1O[C@]1(C)CC[C@@H](O)C(C)(C)[C@H]1C2,58.6%
10,COc1cc(-c2cccc([N+](=O)[O-])c2)c(-c2nc(-c3ccccc3)c(-c3ccccc3)n2C2CC2)cc1OC,62.2%
11,O=c1[nH]c(NCc2nnnn2-c2ccc(Br)cc2)nc2sc3c(c12)CCCC3,95.2%
12,CN(C)CCOC(=O)Nc1ccc(Cl)cc1,117%
13,O=C(NC(=S)Nc1ccc(-c2nc3ccccc3[nH]2)cc1)c1ccc2ccccc2c1,-18.7% (active)
14,O=c1ccn(C2OC(F)(CO)C(O)C2F)c(=O)[nH]1 (stereo not drawn),105%
15,Cc1ccc(NC(=O)C(Cl)Cl)cc1,116%
16,CCCCN1CCN(c2ccc3nc(-c4ccc5nc(-c6cc(OC)c(OC)c(OC)c6)[nH]c5c4)[nH]c3c2)CC1,84.4%
17,CCCCCCCCn1cc(C2=C(c3coc4ccc(OC)cc34)C(=O)NC2=O)c2ccccc21,106%
18,CCCCN1CCN(c2ccc3nc(-c4ccc5nc(-c6ccc(OCC)c(OCC)c6)[nH]c5c4)[nH]c3c2)CC1,-77.4% (active)
19,COc1ccc(C2CC(c3ccccc3)=NN2c2nc(C)c(C(C)=O)s2)cc1 (stereo not drawn),97.1%
20,O=C(/C=C/C12c3ccccc3C(c3ccccc31)C1C(=O)NC(=O)C12)c1ccccc1 (stereo not drawn),39.4%
